According to ChEMBL document CHEMBL3988442, “University of Dundee, Small-Polar-MMV Screening Library” (2021):
For some of these results: Results with a measured potency or affinity are listed apart.

Columns and labels:
Set-up in all cases: scale not given: direction of the effect not stated beside the values
[1] = molecular target: Protein translocase subunit SecA (Escherichia coli (strain K12)) (UniProt P10408); experiment: Assay to Identify E. coli SecA ATPase Inhibitors; format: functional; conditions: 30 µM
[2] = molecular target: T1, Ubiquitin-activating enzyme e1, putative (Leishmania donovani (strain BPK282A1)) (UniProt E9BSI1); experiment: Leishmania donovani Ubiquitin Activating Enzyme (LdE1); format: functional; conditions: 30 µM
T1 sequence (whole entry): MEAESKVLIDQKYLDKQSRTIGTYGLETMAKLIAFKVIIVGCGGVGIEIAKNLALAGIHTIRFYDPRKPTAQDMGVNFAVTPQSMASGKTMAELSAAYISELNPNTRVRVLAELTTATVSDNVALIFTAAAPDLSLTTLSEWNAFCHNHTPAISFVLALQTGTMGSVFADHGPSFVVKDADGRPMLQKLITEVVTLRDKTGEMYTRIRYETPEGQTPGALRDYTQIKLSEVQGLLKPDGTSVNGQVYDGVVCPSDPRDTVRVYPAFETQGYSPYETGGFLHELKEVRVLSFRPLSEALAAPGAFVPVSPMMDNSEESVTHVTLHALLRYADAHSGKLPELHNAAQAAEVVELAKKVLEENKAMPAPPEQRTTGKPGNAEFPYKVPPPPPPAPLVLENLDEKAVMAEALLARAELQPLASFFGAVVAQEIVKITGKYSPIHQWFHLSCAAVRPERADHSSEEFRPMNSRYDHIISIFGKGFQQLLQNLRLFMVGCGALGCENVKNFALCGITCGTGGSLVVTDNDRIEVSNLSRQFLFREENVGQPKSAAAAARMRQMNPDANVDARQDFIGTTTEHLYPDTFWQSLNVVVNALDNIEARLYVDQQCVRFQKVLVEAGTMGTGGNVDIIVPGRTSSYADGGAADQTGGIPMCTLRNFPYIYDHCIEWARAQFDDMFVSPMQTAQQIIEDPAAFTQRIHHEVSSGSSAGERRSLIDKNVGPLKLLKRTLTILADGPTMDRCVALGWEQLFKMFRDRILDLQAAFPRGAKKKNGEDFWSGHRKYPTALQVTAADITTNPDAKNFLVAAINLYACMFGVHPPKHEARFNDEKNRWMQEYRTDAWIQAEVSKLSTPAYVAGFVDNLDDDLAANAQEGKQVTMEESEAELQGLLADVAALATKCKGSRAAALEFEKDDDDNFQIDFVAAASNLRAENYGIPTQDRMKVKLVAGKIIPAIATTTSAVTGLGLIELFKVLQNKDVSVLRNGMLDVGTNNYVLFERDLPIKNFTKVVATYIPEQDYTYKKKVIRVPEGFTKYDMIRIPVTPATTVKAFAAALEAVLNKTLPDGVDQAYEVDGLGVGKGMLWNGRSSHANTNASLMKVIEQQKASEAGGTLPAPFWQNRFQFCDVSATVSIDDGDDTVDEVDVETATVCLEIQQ

[3] = molecular target: Sialic acid-binding Ig-like lectin 9 (Homo sapiens) (UniProt Q9Y336); experiment: Hs-Siglec9 ALPHAscreen SOP 20170721; conditions: 10 µM
Trypanosoma cruzi = experiment: Trypanosoma cruzi phosphomannomutase and mannose-1-phosphate guanylyltransferase assay; format: functional; conditions: 10 µM
[4] = molecular target: T2, Arginase-2, mitochondrial (Homo sapiens) (UniProt P78540); experiment: in vitro enzyme assay to detect the production of urea directly proportional to the activity of Arginase II; format: functional; conditions: 33.3 µM; further: in the data most compounds retested in dose-response had high values
T2 sequence (whole entry): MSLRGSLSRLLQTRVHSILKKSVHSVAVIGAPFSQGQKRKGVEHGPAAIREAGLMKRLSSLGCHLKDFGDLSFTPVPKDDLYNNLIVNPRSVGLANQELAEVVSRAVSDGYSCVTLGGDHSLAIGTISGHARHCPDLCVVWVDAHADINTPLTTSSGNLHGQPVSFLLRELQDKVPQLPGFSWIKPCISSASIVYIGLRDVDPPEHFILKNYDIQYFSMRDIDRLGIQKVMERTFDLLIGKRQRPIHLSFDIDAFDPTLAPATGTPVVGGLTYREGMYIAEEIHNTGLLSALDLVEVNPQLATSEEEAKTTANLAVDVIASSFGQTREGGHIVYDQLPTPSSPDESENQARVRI

[5] = molecular target: T3, Proteasome subunit beta (Trypanosoma cruzi) (UniProt O96673); experiment: Trypanosoma cruzi proteasome chymotrypsin-like activity (TcProtChymo) assay.; further: in the data most compounds retested in dose-response had high values; format: functional; conditions: 9.37 µM
T3 sequence (whole entry): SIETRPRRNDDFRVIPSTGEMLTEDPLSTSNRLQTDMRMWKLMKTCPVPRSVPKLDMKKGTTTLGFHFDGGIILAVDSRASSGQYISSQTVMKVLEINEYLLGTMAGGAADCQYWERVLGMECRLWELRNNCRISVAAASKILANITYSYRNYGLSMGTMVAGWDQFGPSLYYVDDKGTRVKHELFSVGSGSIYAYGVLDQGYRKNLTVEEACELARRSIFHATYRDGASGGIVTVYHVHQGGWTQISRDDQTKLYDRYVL

Homo sapiens = organism: Homo sapiens; experiment: To identify inhibition of the IFN signalling (Jak-Stat) pathway via expression of an eGFP reporter gene under the control of an IFN-stimulated response element (ISRE) containing MxA promoter.; format: functional; conditions: 30 µM
[6] = molecular target: T4, Tyrosyl-tRNA synthetase, putative (Trypanosoma cruzi (strain CL Brener)) (UniProt Q4DSP6); experiment: Trypanosoma cruzi tyrosyl tRNA synthetase (TcYRS) _High Tyrosine SOP; format: functional; conditions: 30 µM; further: in the data most compounds retested in dose-response had high values
T4 sequence (whole entry): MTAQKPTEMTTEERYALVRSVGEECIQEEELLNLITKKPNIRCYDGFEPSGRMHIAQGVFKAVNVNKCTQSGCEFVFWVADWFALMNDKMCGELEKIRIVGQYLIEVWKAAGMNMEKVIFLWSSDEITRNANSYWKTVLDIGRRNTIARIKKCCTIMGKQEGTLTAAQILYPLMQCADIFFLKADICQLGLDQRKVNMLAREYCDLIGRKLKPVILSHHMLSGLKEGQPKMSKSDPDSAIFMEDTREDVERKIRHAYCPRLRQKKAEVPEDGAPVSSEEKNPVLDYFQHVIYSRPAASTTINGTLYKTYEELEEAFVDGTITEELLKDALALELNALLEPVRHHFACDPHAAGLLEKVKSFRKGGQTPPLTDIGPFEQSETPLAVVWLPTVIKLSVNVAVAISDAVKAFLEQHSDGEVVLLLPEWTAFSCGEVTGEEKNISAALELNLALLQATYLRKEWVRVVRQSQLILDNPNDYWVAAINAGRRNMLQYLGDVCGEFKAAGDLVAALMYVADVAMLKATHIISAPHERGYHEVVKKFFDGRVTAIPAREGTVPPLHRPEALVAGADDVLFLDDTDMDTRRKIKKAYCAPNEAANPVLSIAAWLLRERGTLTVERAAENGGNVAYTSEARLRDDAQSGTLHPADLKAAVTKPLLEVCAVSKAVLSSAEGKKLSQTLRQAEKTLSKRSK

[7] = molecular target: T4, Tyrosyl-tRNA synthetase, putative (Trypanosoma cruzi (strain CL Brener)); experiment: Trypanosoma cruzi tyrosyl tRNA synthetase (TcYRS) SOP; format: functional; conditions: 30 µM
[8] = molecular target: Chromo domain-containing protein 1 (Saccharomyces cerevisiae (strain ATCC 204508 / S288c) (Baker's yeast)) (UniProt P32657); experiment: ScCHD-1 Enzyme Inhibition Assay; format: functional; conditions: 30 µM; further: in the data most compounds retested in dose-response had high values
Chromo domain-containing protein 1 (Saccharomyces cerevisiae (strain ATCC 204508 / S288c) (Baker's yeast)), sequence (P32657 whole entry, the tested form may be a part): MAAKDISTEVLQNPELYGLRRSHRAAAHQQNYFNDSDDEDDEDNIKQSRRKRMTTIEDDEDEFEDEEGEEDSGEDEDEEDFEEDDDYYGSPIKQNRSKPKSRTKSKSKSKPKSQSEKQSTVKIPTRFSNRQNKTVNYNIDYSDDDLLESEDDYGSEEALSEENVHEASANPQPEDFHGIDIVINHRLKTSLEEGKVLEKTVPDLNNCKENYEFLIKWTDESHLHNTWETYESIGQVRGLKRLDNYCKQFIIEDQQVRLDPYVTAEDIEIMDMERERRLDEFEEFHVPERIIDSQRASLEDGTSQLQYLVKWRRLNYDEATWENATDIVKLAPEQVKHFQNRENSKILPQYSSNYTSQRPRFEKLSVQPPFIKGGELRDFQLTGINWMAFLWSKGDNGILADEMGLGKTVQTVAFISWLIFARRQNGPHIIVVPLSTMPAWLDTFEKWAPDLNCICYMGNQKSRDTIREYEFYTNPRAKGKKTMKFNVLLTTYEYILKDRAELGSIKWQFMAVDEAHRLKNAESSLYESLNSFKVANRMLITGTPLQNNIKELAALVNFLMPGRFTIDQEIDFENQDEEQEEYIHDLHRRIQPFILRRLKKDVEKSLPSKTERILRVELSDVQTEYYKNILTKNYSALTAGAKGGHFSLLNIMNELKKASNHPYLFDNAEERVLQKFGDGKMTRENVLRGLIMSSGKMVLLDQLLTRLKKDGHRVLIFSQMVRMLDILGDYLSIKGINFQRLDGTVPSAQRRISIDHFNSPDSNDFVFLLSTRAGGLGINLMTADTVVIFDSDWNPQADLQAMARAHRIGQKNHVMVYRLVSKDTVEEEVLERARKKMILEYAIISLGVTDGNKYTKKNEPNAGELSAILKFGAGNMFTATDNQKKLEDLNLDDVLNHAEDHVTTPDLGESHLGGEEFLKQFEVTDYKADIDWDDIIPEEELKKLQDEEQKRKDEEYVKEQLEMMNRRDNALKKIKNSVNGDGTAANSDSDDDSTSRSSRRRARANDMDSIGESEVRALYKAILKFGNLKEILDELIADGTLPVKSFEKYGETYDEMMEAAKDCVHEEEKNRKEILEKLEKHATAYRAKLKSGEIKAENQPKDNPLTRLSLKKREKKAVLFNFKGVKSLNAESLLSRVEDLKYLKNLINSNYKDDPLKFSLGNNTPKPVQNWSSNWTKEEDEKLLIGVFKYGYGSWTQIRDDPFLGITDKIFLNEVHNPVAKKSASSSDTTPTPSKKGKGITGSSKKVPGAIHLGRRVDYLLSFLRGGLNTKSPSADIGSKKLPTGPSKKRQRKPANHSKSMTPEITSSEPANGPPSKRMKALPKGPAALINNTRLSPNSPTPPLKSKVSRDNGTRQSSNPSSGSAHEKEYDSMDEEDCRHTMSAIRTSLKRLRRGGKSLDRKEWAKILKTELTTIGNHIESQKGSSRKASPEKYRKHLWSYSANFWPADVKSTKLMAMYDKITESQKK

Sialic acid-binding Ig-like lectin 9 (Homo sapiens), sequence (Q9Y336 whole entry): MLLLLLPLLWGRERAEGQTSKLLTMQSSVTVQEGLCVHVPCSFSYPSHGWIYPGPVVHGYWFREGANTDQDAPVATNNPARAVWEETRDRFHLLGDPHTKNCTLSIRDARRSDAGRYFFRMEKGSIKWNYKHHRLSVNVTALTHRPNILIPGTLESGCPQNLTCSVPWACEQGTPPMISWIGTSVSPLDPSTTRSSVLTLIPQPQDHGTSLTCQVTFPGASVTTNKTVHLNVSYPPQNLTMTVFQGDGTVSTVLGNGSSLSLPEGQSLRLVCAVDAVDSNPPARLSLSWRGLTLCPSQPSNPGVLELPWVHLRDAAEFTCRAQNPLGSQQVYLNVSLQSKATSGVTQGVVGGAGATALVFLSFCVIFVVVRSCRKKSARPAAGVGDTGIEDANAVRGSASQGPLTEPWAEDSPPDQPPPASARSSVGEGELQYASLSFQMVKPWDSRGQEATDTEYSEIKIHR
Protein translocase subunit SecA (Escherichia coli (strain K12)), sequence (P10408 whole entry): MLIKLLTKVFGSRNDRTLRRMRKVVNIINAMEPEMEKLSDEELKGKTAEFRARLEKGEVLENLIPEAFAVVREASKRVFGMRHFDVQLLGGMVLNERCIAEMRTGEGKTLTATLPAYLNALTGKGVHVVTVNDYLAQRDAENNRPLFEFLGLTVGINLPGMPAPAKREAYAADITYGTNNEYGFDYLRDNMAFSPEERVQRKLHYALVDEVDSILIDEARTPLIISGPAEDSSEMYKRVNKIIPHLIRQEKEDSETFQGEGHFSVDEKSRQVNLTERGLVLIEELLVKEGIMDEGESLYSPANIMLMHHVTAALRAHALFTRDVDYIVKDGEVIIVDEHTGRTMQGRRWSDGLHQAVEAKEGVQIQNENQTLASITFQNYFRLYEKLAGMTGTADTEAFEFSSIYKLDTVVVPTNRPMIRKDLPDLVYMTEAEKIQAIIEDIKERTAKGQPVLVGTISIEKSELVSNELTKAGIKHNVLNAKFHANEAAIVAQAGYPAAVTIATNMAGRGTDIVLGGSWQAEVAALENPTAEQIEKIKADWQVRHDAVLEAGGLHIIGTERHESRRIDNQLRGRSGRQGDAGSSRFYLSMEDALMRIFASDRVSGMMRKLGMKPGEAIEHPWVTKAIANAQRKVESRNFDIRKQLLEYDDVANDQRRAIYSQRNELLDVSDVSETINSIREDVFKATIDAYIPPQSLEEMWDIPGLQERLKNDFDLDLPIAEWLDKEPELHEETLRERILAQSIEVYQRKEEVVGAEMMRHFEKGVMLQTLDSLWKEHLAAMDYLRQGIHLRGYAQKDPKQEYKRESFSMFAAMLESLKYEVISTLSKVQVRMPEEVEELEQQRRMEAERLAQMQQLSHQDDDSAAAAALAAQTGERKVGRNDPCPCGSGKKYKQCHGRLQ

Structure (SMILES) | Percent Effect [1] [%] | Percent Effect [2] [%] | Percent Effect [3] [%] | Percent Effect (Trypanosoma cruzi) [%] | Percent Effect [4] [%] | Percent Effect [5] [%] | Percent Effect (Homo sapiens) [%] | Percent Effect [6] [%] | Percent Effect [7] [%] | Percent Effect [8] [%]
CN(CCNC(=O)c1scnc1Cl)c1ccccc1 | -1.49 | 10.7 | -1.26 | -8.23 | 3.99 | 19.9 | 20 | 1.58 | 10.3 | -6.98
Cc1cnn(C(C)C2CC2)c1NC(=O)c1cnccn1 (stereo not given) | -5.04 | 0 | 0.592 | 1.07 | 0.35 | -1.03 | 16.7 | 1.6 | 4.88 | 2.37
CCn1cc(NC(=O)CCc2ccc3c(c2)OCCCO3)cn1 | -5.48 | 15.6 | 6.08 | 4.85 | -6.35 | 2.28 | 0.692 | 6.86 | 23.5 | -12.8
Cc1ccc(N2CCC3(CCN(C(N)=O)CC3)CC2)nn1 | -4.59 | 1.3 | -5.12 | -8.47 | 3.64 | 13.5 | 5.72 | 1.58 | 0 | -0.155
COCC1CN(Cc2ccsc2)Cc2nn(C)cc21 (stereo not given) | -4.97 | 6.49 | -3.38 | -7.11 | 2.83 | 20.9 | 13.5 | 3.68 | 0 | 2.62
CCn1nc(C)c(CCNC(=O)C2CCCN(CC(N)=O)C2)c1C (stereo not given) | -8.24 | 8.11 | 27.7 | 9.02 | 9.44 | 5.14 | 12.5 | 10.1 | 17.1 | -5.53
COC[C@@]12CC[C@@H](N3CCOCC3)C[C@H]1CCN(c1ncccc1Cl)C2 | -6.53 | 13.5 | 12.5 | 4.56 | 10.8 | 7.02 | 2.53 | 5.85 | 19.5 | -2.53
Cn1ncc(C(=O)N2CCCC(n3cccn3)C2)c1C1CC1 (stereo not given) | -4.48 | 10.7 | 0.531 | -3.61 | 3.1 | 11.6 | 8.56 | 2.63 | 5.13 | -7.06
Cc1noc(C)c1CN(C)C(=O)NC1CCN(C2CC2)CC1 | -1.46 | 2.56 | 0.345 | 2.91 | -0.82 | -3.84 | -6.08 | 2.39 | 8.43 | 3.21
Cc1ccc(CNC(=O)CN2CCCC(Cn3cncn3)C2)s1 (stereo not given) | 0.165 | 21.3 | -6.68 | 3.61 | 3.99 | 22.3 | -8.31 | 4.74 | 12.8 | -11.2
COc1cccc(-c2noc(C3CCN(Cc4cn(C)nc4C)C3)n2)c1 (stereo not given) | -3.83 | 14.7 | 3.58 | 5.72 | -1.33 | 14.1 | 31.6 | 6.35 | 20 | -24.7
Cn1cnc2c1CCN(CCCc1ccccc1)C2 | -5.94 | 2.67 | 4.07 | 5.62 | -3.55 | 4.16 | 23.4 | 7.89 | 12.8 | -10.6
COc1c(C2CCCN2Cc2c(C)noc2C)c(C)nn1C (stereo not given) | -5.49 | -2.67 | 0.668 | 5.82 | 1.33 | 6.19 | -12.5 | 0.526 | 5.13 | -8.53
Cc1ccsc1C(=O)N1Cc2ccccc2C2(CCN(C)CC2)C1 | -4.41 | -1.3 | -5.71 | -5.55 | -2.02 | 5.56 | -24.7 | 1.58 | 2.56 | -2.8
CCn1cnnc1CNC(=O)N1CCOCC1 | -3.29 | 0 | 6.4 | -3.41 | 2.66 | 2.97 | -3.83 | 2.63 | 0 | -2.64
COCc1nc(C(=O)NS(=O)(=O)c2ccc(C)cc2C)cs1 | -3.05 | 0 | 4.98 | 1.97 | 4.1 | -6.23 | -17.6 | 2.39 | 1.21 | -0.274
CN(C)C(=O)CN1C(=O)CCC12CCN(Cc1cccn1C)CC2 | -0.209 | -1.3 | 0.456 | 3 | -0.913 | 11.9 | 7.89 | 10.6 | 20 | -9.53
CN(Cc1ccc(F)cc1)[C@@H]1CN(C(=O)c2cccs2)C[C@H]1O | -4.06 | 17.3 | -0.715 | 1.97 | -3.1 | 17.6 | 10.6 | 5.29 | 20 | -21.9
CSc1ccc(Cl)c(C(=O)N2CCCC(CNS(C)(=O)=O)C2)c1 (stereo not given) | 0.802 | 26 | -6.07 | 1.12 | -14.6 | 18.2 | 13 | 1.96 | 28.2 | -11.3
Cn1cnnc1C1CCCN(C(=O)c2cc(Cl)c3c(c2)OCO3)C1 (stereo not given) | -2.96 | 5.33 | 2.45 | -5.02 | 2.22 | 8.57 | 4.91 | 0.526 | 10.3 | -5.32
COCC(=O)N1CCC2(CC1)CC(CC(=O)NC1CC1)c1ccccc12 (stereo not given) | -8.48 | -1.3 | 3.8 | -1.66 | -6.88 | -0.0883 | -8.57 | -0.526 | 5.13 | -0.682
COc1ccc(C(=O)N2C[C@@H](CN3CCOCC3)[C@@H](CO)C2)c(C)c1 | -3.12 | 0 | 14.3 | 7.47 | 6.64 | 1.71 | -27.6 | 1.6 | 9.76 | -1.95
